# An excerpt weighted towards active compounds, which were near 6.3% of everything screened.
# ATXN viability: cell viability loss in ATXN counter-screen; S2 cells (HEK-293 line with an ATXN2-luciferase reporter) viability, CellTiter-Fluor protease fluorescence, 24 h; actives 0.49% (n = 400,000); AID 651635; Potency, µM (series often up to 56.7 µM), most hits filed as cytotoxic; also: nearly all actives have a fitted effect of over 40% in size
# Gal4-VP16 FLuc: inhibits Gal4-VP16 luciferase reporter, ROR gamma counter-screen; Drosophila S2 Gal4-VP16 UAS-luciferase, luminescence, 20 h; AID 2546; Potency, µM (top dose mostly 53.6 µM), for inactives: top-dose activity, negative = inhibition, usual class: inhibitors; actives 3.5% (n = 310,000);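 also: Gal4-VP16 expression switched on by copper sulfate through the metallothionein promoter; % is scaled to controls: 0 for no effect and ±100 for the full control effect; nearly all actives have a fitted effect of over 50% in size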
# RORg inh: ROR gamma (mouse) transcription inhibition; actives 5.4% (n = 310,000); Drosophila S2 Gal4-RORgamma UAS-luciferase reporter, 20 h; Potency, µM (series often up to 53.6 µM), for the others: at the highest dose activity change, negative = inhibition, most hits filed as inhibitors; P51450; also: % is scaled to controls: 0 for no effect and ±100 for the full control effect; nearly all actives have a fitted effect of over 60% in size
# Target sequence (P51450 whole entry, looked up, the tested form may be a part): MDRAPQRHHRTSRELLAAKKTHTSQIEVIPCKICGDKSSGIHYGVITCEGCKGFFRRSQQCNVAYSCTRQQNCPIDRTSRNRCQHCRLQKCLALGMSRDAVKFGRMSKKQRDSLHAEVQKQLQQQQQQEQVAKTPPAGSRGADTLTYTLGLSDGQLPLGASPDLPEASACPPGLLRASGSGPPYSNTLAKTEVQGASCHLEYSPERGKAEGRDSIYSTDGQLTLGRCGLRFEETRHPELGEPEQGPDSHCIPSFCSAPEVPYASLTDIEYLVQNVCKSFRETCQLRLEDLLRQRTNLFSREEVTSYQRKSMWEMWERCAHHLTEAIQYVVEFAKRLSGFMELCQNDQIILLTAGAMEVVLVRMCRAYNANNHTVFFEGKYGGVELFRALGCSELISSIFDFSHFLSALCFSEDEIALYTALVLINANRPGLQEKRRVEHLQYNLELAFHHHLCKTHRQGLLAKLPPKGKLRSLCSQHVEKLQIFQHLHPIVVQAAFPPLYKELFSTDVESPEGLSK
#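 Using a luciferase readout, inhibitors were identified by reduced reporter activity in Drosophila cells coexpressing a copper-inducible Gal4–ROR gamma fusion and UAS-driven Photinus luciferase, incubated 20 hr after 700 uM copper sulfate.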
# HepG2 viability: kills HepG2 cells in TGF-b inhibitor counter-screen | HepG2 CAGA-GFP viability, ATP luminescence, 18 h | Potency, µM (doses to about 46.1 µM), without a hit: top-dose activity change, negative = cytotoxicity, actives largely listed as cytotoxic | actives 0.76% (n = 410,000)
#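 CellTiter-Glo luminescence gave cytotoxicity after 18 hours at 37 degrees C. The cells were HepG2 CAGA-GFP in 1% FBS DMEM, stimulated with 500 pg/mL TGF-beta after compound addition. %Activity was normalised to no-cell wells (complete cell-killing) and DMSO (no toxicity), and curves were fitted and classified.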
# TGFb inhibitor: TGF-b pathway inhibition; HepG2 CAGA-GFP TGF-b/SMAD3 reporter, GFP fluorescence, 18 h; TGF-beta stimulated, 500 pg/mL final; Potency, µM (series often up to 46.1 µM), without a hit: top-dose activity, negative = inhibition, most hits filed as inhibitors; actives 1.2% (n = 410,000); AID 588855; also: % is scaled to controls: 0 for no effect and ±100 for the full control effect; nearly all actives have a fitted effect of over 65% in size
#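 Smad-responsive CAGA-GFP expression was quantified in HEPG2 cells exposed to compounds and 500 pg/mL final TGF-beta for 18 h at 37 degrees C; unstimulated wells defined full inhibition.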
# ATXN2 expr inh: ATXN2 expression inhibition. actives 0.72% (n = 360,000). AID 1745845. HEK-293 ATXN2-luciferase reporter, luminescence, 24 h. Potency, µM (highest dose often 57 µM), inactives show at the top dose activity change, negative = inhibition, usual class: inhibitors; also: % is scaled to controls: 0 for no effect and ±100 for the full control effect; nearly all actives have a fitted effect of over 55% in size
#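 ATXN2-luciferase reporter cells (luciferase flanked by upstream and downstream ATXN2 gene portions) were treated 24 h at 37 °C with compounds at up to 57 uM. SteadyGlo luminescence gave expression; GF-AFC fluorescence gave viability.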
# * hit, by the source's call; i = inactive; ? = inconclusive; . = not tested or not shown; [ ] = another dose, or the depositor's remark. Calls follow the shape of the dose curve; as a rule, active = well fitted curve in the direction sought with a large enough effect; inconclusive = small, poorly fitted or top-dose-only effect, or another doubt; inactive = no such curve, though single readings can be large; an effect the other way counts as inactive or inconclusive. Potency is read from the fitted curve at half-maximal effect.
SMILES,ATXN viability,Gal4-VP16 FLuc,RORg inh,HepG2 viability,TGFb inhibitor,ATXN2 expr inh
O=C(c1ccccc1)c1cc(-c2ccccc2)on1,i,11µM*,?,10%,4%,90%
CC1CCN(C(=S)c2ccc(N(C)C)cc2)CC1,i,-26%,13µM*,-12%,-23%,39%
C/C(=N\NC(N)=S)c1ccc(Cl)s1,i,5µM*,1.4µM*,-9%,-25%,-11%
Cc1ccc(NC(=O)CN(C)Cc2nc3ccccc3c(=O)[nH]2)c(Br)c1,i,?,11µM*,-2%,-47%,-8%
CCN(CC)c1ncnc2c1ncn2[C@H]1CN(Cc2ccc(OC)cc2)C[C@@H](CO)O1,i,.,.,-8%,9%,-10%
CCC(=O)Nc1ccc2nc(SCc3ccc(C)cc3)sc2c1,i,.,.,-3%,-3%,5%
COc1ccc(-n2c(-c3cccc(OC)c3)nc(=S)c3c2CCCC3)cc1,.,?,10µM*,-35%,-23%,?
CC(=O)Nc1sc2c(c1C#N)CCCCC2,i,-10%,?,-21%,7%,32%
O=C(NNC(=O)c1ccc(Cl)cc1Cl)c1cnccn1,.,?,?,8%,9%,.
CC[C@H](C)[C@H](NC(=O)[C@H](Cc1ccc(O)cc1)NC(=O)[C@@H](NC(=O)[C@H](CCCN=C(N)N)NC(=O)[C@@H](N)CC(=O)O)C(C)C)C(=O)N[C@@H](Cc1ccc(N)cc1)C(=O)N1CCC[C@H]1C(=O)N[C@@H](Cc1ccccc1)C(=O)O,.,-8%,-18%,.,.,.
COCCNC(=O)c1cc2c(Cl)nc3ccc(C)cc3c2s1,.,.,.,-6%,12%,.
CC(C)c1ccc([C@@H]2O[C@H](C)CC3=C2C(=O)OC(C)(C)O3)cc1,i,.,.,.,.,9%
COc1cccc(/C=N/Nc2ccc(C(=O)O)cc2)c1O,i,?,0.032µM*,-16%,?,.
O=C(O)c1cc(=O)c2cc(Cl)ccc2[nH]1,.,-5%,3%,.,.,.
C=CCOc1ccc(CNn2cn[nH]c2=S)cc1OCC,i,-13%,11µM*,8%,-17%,3%
C=CCOc1ccc(C(=O)Nc2ncn[nH]2)cc1,i,-11%,11µM*,-16%,-4%,.
Cc1ccc(C(=O)NC(=S)Nc2ccc(NC(=O)c3cccs3)cc2)cc1[N+](=O)[O-],?,6.3µM*,6.3µM*,1%,0%,?
Cc1ccc(-n2cc(CNC(C)c3cnn(C)c3C)c(-c3ccc(F)cc3)n2)cc1 (centres undefined),?,-29%,?,-73%,13µM*,.
COc1ccc(OC)c(CN2CCCC(n3cc(C(=O)N4CCCCC4)nn3)C2)c1 (centres undefined),i,.,.,.,.,.
O=C(CCS(=O)(=O)c1ccccc1)Nc1ccc(-c2nc3ccccc3s2)cc1,i,5.6µM*,?,23%,-13%,42%[11.3 µM]
COc1cc(/C=N/NC(=S)Nc2cccc(C(=O)O)c2)cc(OC)c1OC,i,?,?,-15%,?,4%
Cc1ccn(Cc2n[nH]c(=S)n2Cc2ccccc2)n1,i,-10%,-40%,8%,14%,-5%
C=CCNC(=S)Nc1ccc(Cl)cc1,i,?,16µM*,-1%,20%,-7%
O=[N+]([O-])c1ccc(O)c(/C=N/NC2=NS(=O)(=O)c3ccccc32)c1,?,1.3µM*,1.3µM*,-8%,2%,?
Cn1c(C(C#N)C(=O)c2ccco2)nc2ccccc21 (centres undefined),i,6.3µM*,?,-27%,?,48%
SMILES,ATXN viability,Gal4-VP16 FLuc,RORg inh,HepG2 viability,TGFb inhibitor,ATXN2 expr inh
CC(=O)c1ccc(NC(=O)Cn2c(-n3nc(C)cc3C)nc(C)cc2=O)cc1,.,.,.,-16%,-22%,.
CCN(CC)CCCNc1nc2cc(OC)c(OC)cc2c2nc(-c3cccnc3)nn12,i,?,-35%,-31%,30%,-13%
CCCNS(=O)(=O)c1ccc2nc(NC(=O)c3ccc(F)cc3)sc2c1,.,.,.,-37%,?,?
O=[N+]([O-])/C=C\c1ccc(N2CCCC2)c(F)c1,?,-16%[10 µM],?,-35%,11µM*,?
Cc1ccc(N(Cc2ccccc2)C(=O)c2cc(S(=O)(=O)N3CCOCC3)ccc2C)cc1,i,.,.,-25%,0%,-15%
CC(=O)N1CCCc2cc(S(=O)(=O)N3CCCC(C)C3)ccc21 (centres undefined),i,20%,-20%,-2%,-1%,4%
O=C1c2cccc3c([N+](=O)[O-])ccc(c23)C(=O)N1c1ccccn1,.,-8%,1%,-104%,0%,14µM*
COc1ccc(NC(=O)Cc2ccc(NC(=O)N3CCCCc4ccccc43)cc2)c(OC)c1,i,.,.,-6%,-3%,13%
O=C(Nc1ccc(NC(=O)c2cccc([N+](=O)[O-])c2)cc1)c1cccc([N+](=O)[O-])c1,i,-7%,10%,7%,2%,.
CCOC(=O)c1cc(-c2ccccc2)n(CCC(=O)NC2CCCCC2)c1C,.,.,.,-3%,-7%,.
Cc1cc(C)c(C(=O)NCc2nc(-c3cccc(NC(=O)C4CCCN(C)C4)c3)oc2C)[nH]1 (centres undefined),i,.,.,.,.,.
COC(=O)C(C)Nc1cccc(Br)c1 (centres undefined),i,-4%,0%,10%,0%,.
Cn1c(=O)c2c(nc(NCc3ccco3)n2CC(O)CO)n(C)c1=O (centres undefined),i,-4%,18%,4%,2%,?
O=[N+]([O-])c1ccc(/C=N/n2c(COc3ccccc3)n[nH]c2=S)cc1,i,-26%,7.1µM*,-17%,0%,-11%
CCOC(=O)CSC1=C(C#N)C(c2ccc(OC)cc2)C2=C(CC(C)(C)CC2=O)N1 (centres undefined),i,20µM*,?,-35%,0%,1%
Cc1noc(C)c1CSc1ncnc2sc3c(c12)CCCCC3,i,?,7.9µM*,9%,8%,1%
CCCCNC(=O)C1(C)CCCCN1C(=O)c1ccc(F)c(C)c1 (centres undefined),i,.,.,2%,-25%,-6%
COCCCN1C(=O)c2[nH]nc(-c3ccccc3O)c2C1c1ccc(OCc2ccccc2)cc1 (centres undefined),.,.,.,-112%,20µM*,.
COc1cccc(-c2cnc(C(O)c3ccc(F)c(C)c3)[nH]2)c1 (centres undefined),i,.,.,-3%,15%,6%
Cc1ccc(OCC(=O)Nc2cc(-c3nc4cc(Cl)ccc4o3)ccc2C)c(C)c1,.,.,.,6%,-5%,.
COC(=O)/C(=C/c1c[nH]c2ccccc12)NC(C)=O,i,-2%,8%,4%,-8%,-14%[11.3 µM]
CCNC(=S)NNC(=O)c1ccccc1Cl,i,14µM*,3.2µM*,13%,10%,-2%
